From PubChem BioAssay AID1259422 (The Scripps Research Institute Molecular Screening Center, 2018)
“And” between values parts separate entries of the source, which are not always exact repeats. Equal values may be shown once. Hit rate of the full screen: of about 640,000 compounds, about 9,300 (1.5%) were called active. What follows is part of a selection rich in actives, with near analogues and random picks from the rest. Unmarked numbers belong to inactive results. Cut-off read from the data, not from the text of the source: active = inhibition above about 32%; inactive = the rest.

Experiment: TEAD-YAP interaction inhibition, primary screen, TEAD-YAP interaction inhibitor project, luminescence, HEK-TIYL cells (AID 1259422);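 note: 0% = median of test compound wells and 100% = reference inhibitor wells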
Conditions: TEAD-Gal4/YAP UAS-luciferase luminescence, at 9.12 µM, hits give high values

Row | Structure (SMILES) | inhibition
1 | COc1cccc(Nc2nc(-c3cc4cccc(OC)c4oc3=O)cs2)c1 | -12.4%
2 | CCN1CCN(C(=O)c2ccc(OC)cc2OC)CC1 | 2.8%
3 | O=C1CCCN1CCCNc1nc(Nc2ccc(-n3ccnc3)cc2)nc2c1ncn2CCN1CCCC1=O | 4.85%
4 | Brc1cccc(-c2cnc3ccc(NC4CCOCC4)nn23)c1 | 29.9%
5 | COc1ccc(Cn2c(NCCO)nc3c2c(=O)n(C)c(=O)n3C)cc1 | 40.8% (active)
6 | O=C(CCc1ccccc1)NCCn1ncc2c(N3CCN(c4ncccn4)CC3)ncnc21 | -1.06%
7 | COc1ccc(OC)c(NC(=O)CN2CCC(n3c(C)nc4cc(F)ccc43)CC2)c1 | -30.9%
8 | Cc1ccc(Oc2ccc(NC(=O)c3ccc(Br)c([N+](=O)[O-])c3)cc2)cc1 | 20.9%
9 | COc1c(C)c2c(c(O)c1C/C=C(\C)CCC(=O)O)C(=O)OC2 | 39.5% (active) and 67.1% (active)
10 | N#Cc1ccc(-c2cccs2)nc1SCc1ccc(Br)cc1 | -20.2%
11 | CCOC(=O)c1cnn(-c2nc3ccccc3s2)c1CNC(C)c1ccco1 (stereo not given) | -20.8%
12 | Cc1ccc2nc3c(cc(C#N)c(=O)n3-c3cccc(Cl)c3)c(=O)n2c1 | -0.14%
13 | CCOc1ccc(Br)cc1CSC(=N)N | 55.7% (active)
14 | CN1CCN(c2cc(NCCCC(=O)O)c3c4c(onc24)-c2ccccc2C3=O)CC1 | 11.3%
15 | COc1ccccc1-n1cnc2cc(NC(=O)c3ccccc3)ccc21 | 38% (active)
16 | N#Cc1c(NC(=O)CSc2ccc([N+](=O)[O-])cn2)sc2c1CCCC2 | -0.26%
17 | CCN1/C(=c2/s/c(=C3/C(=O)N(c4ccccc4)NC3=Nc3ccccc3)n(CC)c2=O)Sc2ccc(OC)cc21 | 5.23%
18 | Cc1nnc(NC(=O)CSc2nc(C(C)C)ccc2C#N)s1 | 62.8% (active)
19 | NC(=O)C(C(N)=O)C1OC(=O)C(Cl)=C1Cl (stereo not given) | 0.04%
20 | COc1cc(NS(=O)(=O)c2ccc3ccccc3c2)c2ncccc2c1 | 38.5% (active)
21 | COc1ccccc1C1C(C(=O)N2CCCCC2)=C(C)Nc2nc3ccccc3n21 (stereo not given) | 1.41%
22 | O=C(Nc1cccc(O)c1)c1ccc(C(=O)c2ccccc2)o1 | 56.8% (active)
23 | C#Cc1cccc(NC(=O)c2ccc(-c3ccccc3)cc2)c1 | -53.1%

Row | Structure (SMILES) | inhibition
24 | CC(C)n1cnc2c(NC3CC3)nc(-c3ccc(N4CCOCC4)nc3)nc21 | 1.84%
25 | COc1ccc(CCNc2nc(Nc3ccc(-n4ccnc4)cc3)nc3c2ncn3-c2ccsc2)cc1 | 65.1% (active)
26 | O=C(CC1C(=O)N(c2ccc(F)cc2)C(=O)N1Cc1cccs1)Nc1ccc(F)cc1 (stereo not given) | 5.51%
27 | COc1ccc2c(c1)CC(C(=O)Nc1ccc(-c3ccncc3)cc1OC(C)CN(C)C)CO2 (stereo not given) | -0.11%
28 | Cc1cccc(C(=O)OCC(=O)NC2CCCCC2C)c1O (stereo not given) | 7.9%
29 | CS(=O)(=O)c1ncc(Cl)c(C(=O)Nc2nc3ccc(F)cc3s2)n1 | -10.7%
30 | O=S(=O)(c1ccc(Cl)c(C(F)(F)F)c1)N1CCNCC1 | 3.58%
31 | COc1ccc(N2CCN(C(=O)COc3ccccc3OC)CC2)cc1 | 1.61%
32 | Cc1ccc2nc(-c3ccc(Br)cc3)cn2c1 | 75.2% (active)
33 | O=C(c1c[nH]c(=O)n(-c2ccc(F)c(Cl)c2)c1=O)N1CCCc2ccccc21 | 38.2% (active)
34 | O=C(NCCOc1ccccc1)c1cc(NC2CCN(Cc3ccccc3)CC2)nc2ccccc12 | 10.3%
35 | N#Cc1ccc(C23CC4CC(CC(C4)C2)C3)nc1SCC(=O)Nc1nc2ccccc2s1 | 3.55%
36 | Cn1c2c(c(=O)n(C)c1=O)C(c1ccc(F)cc1)C1=C(COC1=O)N2 (stereo not given) | 13.2%
37 | Nc1nc(Nc2nccc3ccccc23)nc2c1ncn2-c1ccsc1 | 53.2% (active)
38 | Cc1cccc(-n2c(SCC(=O)NNC(=O)c3ccco3)nnc2-c2cccnc2)c1C | -0.49%
39 | COCCOC(=O)C1=C(C)NC2=C(C(=O)CC(c3cccs3)C2)C1c1ccc(C)s1 (stereo not given) | 16% and 7.86%
40 | CCOC(=O)CC1NCC2c3ccccc3CCN2C1=O (stereo not given) | 2.64%
41 | CCOc1ccc(NC(=O)c2ccc(F)c(S(=O)(=O)NC3CCCCCC3)c2)cc1 | 43.4% (active)
42 | COc1ccc(Cl)cc1NC(=O)C(=O)Nc1ccc2nc3n(c(=O)c2c1)CCCCC3 | 0.92%
43 | COC(=O)C1=C(C)NC(=O)/C1=C\c1cccc(OCc2ccccc2)c1 | -0.2%
44 | COC(=O)c1c(OCCN2CCCC2=O)cc(=O)n2c1CCN(CC(C)C)CC2 | -5.77%
45 | Cc1cc(NC(=O)CSc2nc3cc4c(cc3cc2C#N)OCCO4)no1 | 2.38%
46 | O=C(Nc1ccc(Oc2ccc3ccccc3c2Cl)c(Cl)c1)c1cc2cc(Cl)ccc2oc1=O | 5.28%

Row | Structure (SMILES) | inhibition
47 | COCCCNC(=O)Cn1cc(/C=C(\C#N)C(=O)NCc2ccco2)c2ccccc21 | 3.94%
48 | NC(=O)c1ccc(C(=O)N2CCC3(CC2)NC(=O)c2ccccc2O3)c(F)c1 | 9.77%
49 | O=C(Nc1ccc(Br)cn1)c1ccccc1Cl | -0.48%
50 | CC1=C(C#N)C(c2ccccc2Br)C2=C(CC(c3ccccc3)CC2=O)N1 (stereo not given) | 37.1% (active)
51 | COc1cccc(/C=N/NC(=O)C(C)Nc2ccc(Br)cc2)c1O (stereo not given) | 23.5%
52 | O=C(NN1CC(C(=O)OCc2ccc([N+](=O)[O-])cc2)CC1=O)c1ccccc1 (stereo not given) | 5.91%
53 | CC(=O)N1CCN(Cc2nc(-c3ccc(Cl)cc3)cs2)CC1 | 2.89%
54 | CC(=O)Nc1cc(-c2nc3cc(C(C)C)ccc3o2)ccc1Cl | -35.8%
55 | O=C(CCSc1nc(-c2ccccc2)cs1)N1CCOCC1 | -10.1%
56 | CCCCC(=O)NC1(C(F)(F)F)C(=O)N(C2CCCCC2)C(C)=C1C(=O)OCC (stereo not given) | 18.5%
57 | O=C(Cc1c(F)cccc1Cl)Nc1cc(C(=O)Nc2cccc(C(F)(F)F)c2)ccc1N1CC2CC(C1)c1cccc(=O)n1C2 (stereo not given) | 2.29%
58 | COc1ccc(NC(=O)CCCc2nc(-c3ccc(OC)c(OC)c3)no2)cc1 | 1.43%
59 | Cn1nccc1C(=O)N1CCC[C@@H]2CN(C(=O)Cc3ccc(F)cc3)CC[C@H]21 | 6.31%
60 | O=C(NCc1ccccn1)c1cc(=O)c2ccccc2o1 | 0.58%
61 | Cc1cc(NC(=O)c2ccccc2Br)ccc1O | 77% (active)
62 | CCN1/C(=C/c2cc(C)[n+](N3CCN(C)CC3)c(C)c2)Sc2ccccc21 | 75.1% (active)
63 | Cc1sc2nc3n(c(=O)c2c1-c1cccs1)CCC3 | -2.17%
64 | CC(=O)NC(c1cccs1)c1cc(Cl)c2cccnc2c1O (stereo not given) | 80.8% (active)
65 | O=C(Nc1cccc(Br)c1)c1ccccc1[N+](=O)[O-] | -3.71%
66 | COC(=O)c1ccc(Nc2ncnc3nc[nH]c23)cc1 | 12.4%
67 | CCCCSc1nc2sc3c(c2c(=O)n1-c1ccc(OC)cc1)CCCC3 | -1.35%
68 | COc1ccc(NC(=O)CSc2nc3c(sc(=S)n3-c3ccccc3F)c(=O)n2-c2ccc(F)cc2)c(OC)c1 | 15.7%
69 | O=C1CCC(=O)N1CC(=O)N(Cc1ccccn1)c1nc2ccccc2s1 | 18.1%

Row | Structure (SMILES) | inhibition
70 | COc1cc(/C=C2/SC(=O)N(C)C2=O)cc(Br)c1OC | -1.8%
71 | CCCCC(=O)NC(c1ccc(OC)c(OC)c1)c1ccc2cccnc2c1O (stereo not given) | 89.2% (active)
72 | CC1(C)Cc2c(c(N3CCOCC3)nc3sc4c(N5CCCCC5)nnnc4c23)CO1 | -1.34%
73 | COc1ccc(Cl)cc1NC(=S)NC(C)c1ccncc1 (stereo not given) | 2.52%
74 | NC(=O)Cn1c(=O)n(CCCCC(=O)NCc2ccccc2Cl)c(=O)c2ccccc21 | 2.5%
75 | COc1ccc(N2Cc3cccc(C(=O)NCC(OC)OC)c3C2=O)cc1 | -8.73%
76 | Cc1ccc(OCC(=O)Nc2ccc(-c3nc4cc(C(C)C)ccc4o3)cc2)cc1 | 20.8%
77 | CCCOc1ccc(Cc2c(Cl)nc(SC)nc2NC)cc1 | 35.1% (active)
78 | COc1ccc(CCNc2nc(-c3c(C)noc3C)nc3c2ncn3-c2ccsc2)cc1 | -2.43%
79 | O=C(Nc1cccc(O)c1)c1ccc(-c2ccccc2)cc1 | 83.8% (active)
80 | O=C(CC(=O)N1CCc2ccccc21)C(=O)CC(=O)N1CCc2ccccc21 | 8.39%
81 | COc1ccc(C(=O)CSc2n[nH]c(C)n2)cc1 | -4.7%
82 | COC(=O)c1ccc(CSc2cc(N3CCN(c4ccccc4F)CC3)ncn2)o1 | -17.6%
83 | COc1ccc(-c2cc(C(=O)Nc3ccccc3)c3ccccc3n2)cc1 | -2.31%
84 | COc1cc(NS(=O)(=O)c2c(C)ccc3nsnc23)c2ncccc2c1 | -0.3%
85 | Nc1nonc1-c1nc2ccccc2n1CC(=O)Nc1cccc(F)c1 | 40.7% (active)
86 | Cc1cnc(Nc2ccc(N3CCOCC3)cc2)nc1NCc1cccc(C(F)(F)F)c1 | 67.6% (active)
87 | CCOC(=O)C1(CO)NC(c2ccc(O)cc2)C2C(=O)N(C)C(=O)C21 (stereo not given) | -8.15%
88 | Cc1cc(OCc2nc(SCC(=O)N(C)C)n[nH]2)ccc1Cl | -1.92%
89 | CC(=O)Nc1ccc2nc(NC(=O)c3cc4cc([N+](=O)[O-])ccc4s3)sc2c1 | 16.6%
90 | COc1cc(NC(=O)c2sc3ncn(Cc4ccccc4Cl)c(=O)c3c2C)cc(OC)c1OC | 0.99%
